The panel holds about 83,000 compounds, 20% with a hit somewhere; the sample as a whole holds those more often.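 Single-concentration screen, 48 h exposure, 96-well plates. Endpoint: percent growth. Below 10 = active.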 Values without a mark were called inactive. Calls of active or inactive are those of the source.
How the values were obtained:
Experiment in all cases: NCI-60 one-dose screen, 48 h (100 = growth as untreated, 0 = no growth, -100 = all killed)
Conditions in all cases: 10 µM unless noted
[1] = system: SK-MEL-2 melanoma
[2] = system: EKVX NSCLC
[3] = system: UO-31 renal
[4] = system: TK-10 renal
[5] = system: ACHN renal
[6] = system: CAKI-1 renal
[7] = system: A498 renal
[8] = system: CCRF-CEM leukemia
[9] = system: MOLT-4 leukemia
[10] = system: SR leukemia
[11] = system: RPMI-8226 leukemia
[12] = system: OVCAR-8 ovarian
[13] = system: OVCAR-5 ovarian
[14] = system: OVCAR-4 ovarian
[15] = system: SK-OV-3 ovarian
[16] = system: IGROV1 ovarian
[17] = system: OVCAR-3 ovarian
[18] = system: HS 578T breast
[19] = system: NCI/ADR-RES ovarian

| Compound | growth [1] [%] | growth [2] [%] | growth [3] | growth [4] [%] | growth [5] [%] | growth [6] [%] | growth [7] [%] | growth [8] | growth [9] | growth [10] | growth [11] | growth [12] [%] | growth [13] [%] | growth [14] [%] | growth [15] | growth [16] [%] | growth [17] | growth [18] [%] | growth [19] [%] |
| --- | --- | --- | --- | --- | --- | --- | --- | --- | --- | --- | --- | --- | --- | --- | --- | --- | --- | --- | --- |
| Cc1cc(=O)oc2cc(OCCCOc3ccc(/C=C/C(=O)Nc4ccccc4N)cc3)ccc12 | 48.7 | 31.2 | -22.9% (active) | 49.8 | 34.6 | 29.6 | 11.2 | 9.74% (active) | 12.5% | 21.4% | 0.19% (active) | 44.2 | 37.5 | 40.9 | 7.97% (active) | 39.4 | 5.72% (active) | 48.3 | 21.3 |
| CCCCSc1nc(NCCc2c[nH]c3ccccc23)c(C#N)c(-c2ccc(OC)cc2)n1 | 76.6 | 40.1 | 59.3% | 102 | 66.6 | 53.6 | 103 |  | 26.3% | 5.98% (active) | 30.7% | 79.2 | 87 | 67.2 | 83.7% | 102 | 83.6% | 47 | 51.7 |
| COc1ccc(N2N=C(c3ccc4c(c3)OCO4)CC2c2cccc(NC(=O)CCCNS(=O)(=O)c3ccc(F)cc3)c2)cc1 (stereo not drawn) | 73.5 | 52.1 | 56.2% | 66.8 | 59.2 | 49 | 67.6 | 53.5% | 33.4% | 18.3% | 39.4% | 78.8 | 99.2 | 57.5 | 83.5% | 90.7 | 81.3% | 67.2 | 84.5 |
| COc1ccc(-c2nc(SCC(C)C)nc(NCCc3c[nH]c4ccccc34)c2C#N)cc1 | 80.9 | 40.5 | 57.2% | 120 | 69.5 | 54.1 | 97.4 | 36.2% | 40.4% | 19.7% | 42.8% | 80.4 | 81.5 | 73.8 | 71.7% | 101 | 85.4% | 43.2 | 61.3 |
| CC(C)CSc1nc(NCCc2c[nH]c3ccccc23)c(C#N)c(-c2ccc(Cl)cc2)n1 | 90.1 | 46.1 | 65.1% | 108 | 67.4 | 50.1 | 113 | 20.6% | 20.8% | 7.81% (active) | 36.3% | 76.2 | 80.5 | 78.3 | 81.7% | 96.2 | 76.4% | 51.6 | 54.7 |
| Cc1cc(=O)oc2cc(OCCOc3ccc(/C=C/C(=O)Nc4ccccc4N)cc3)ccc12 | 59.1 | 38.8 | 7.73% (active) | 43.3 | 37.1 | 30.7 | 14.4 | 6.51% (active) | 4.54% (active) | 26.1% | 1.06% (active) | 38.5 | 39.2 | 41.2 | 11.1% | 38.7 | 20.3% | 40.6 | 16.4 |
| COc1ccc(-c2nc3ccc(C(=O)NN4C(=O)c5ccc([N+](=O)[O-])cc5C4=O)cc3[nH]2)cc1 | 101 | 90.7 | 88.6% | 101 | 98.4 | 92.6 | 103 | 83.3% | 98.7% | 89.1% | 80.9% | 97.5 | 88.6 | 101 | 94.8% | 101 | 115% | 104 | 102 |
| Clc1ccc(-c2ccc(OCCCN3CCN(c4ccncc4)CC3)cc2)cc1 | 100 | 30.7 | 66.3% | 89.5 | 87.8 | 66.6 | 84.7 | 4.35% (active) | 1.95% (active) | -21.2% (active) | -9.75% (active) | 86.3 | 96.5 | 64.7 | 58% | 93.7 | 67.4% | 82.5 | 49.7 |
| CC(=O)OC[C@@]1(C)C2CC[C@]3(C)C(CC=C4C5CC(C)(C)CC[C@]5(C(=O)Nc5ccc(Br)cc5)CC[C@]43C)[C@@]2(C)C[C@@H](OC(C)=O)[C@@H]1OC(C)=O (stereo partly drawn) | 42.2 | 32.8 | 37.2% | 45.7 | 39 | 42 | 64.3 | 28.7% | 38% | 32% | 14.5% | 35.9 | 92.8 | 42 | 44% | 57.3 | 45% | 80.5 | 42.5 |
| Cc1ccc(-n2c(-c3cc4ccccc4nc3Cl)noc2=O)cc1 | 80.9 | 47.5 | 72.4% | 122 | 93.6 | 49.8 | 137 | 84.6% | 76.5% | 31.8% | 81.2% | 94.4 | 98.1 | 92.5 | 80.1% | 90.9 | 99.8% | 80.9 | 52.3 |
| CC(C)Sc1nc(NCCc2c[nH]c3ccccc23)c(C#N)c(-c2ccc(F)cc2)n1 | 70.3 | 32.7 | 44.8% | 96.3 | 51.7 | 42.7 | 42.4 | 11.7% | 12% | -19.8% (active) | 14.1% | 57.3 | 81.9 | 59.1 | 76.9% | 90.4 | 58.1% | 43 | 29.5 |
